Source: the supplement of paper PMC13392028
Over roughly 4,100 sequences, “RBNS R-value (6-mer enrichment in protein-bound RNA vs input library)” has its median near 0.99; the highest 2% begin near 1.4. This is one part of a sample in which the highest values are shown more often than they occur.

System: PfIESI-1 RRM domain (Plasmodium falciparum ortholog aa 875-1232, GST fusion)
Assay: RBNS R-value (6-mer enrichment in protein-bound RNA vs input library) (ratio); higher = stronger binding preference; the methods of the paper give 50 / 100 / 500 nM protein instead
Method: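 RNA Bind-n-Seq: recombinant GST-tagged IESI-1 RRM domain was incubated at room temperature with a random 40-nt in vitro transcribed RNA library at 250, 500 or 1000 nM protein. Bound RNA was pulled down on glutathione beads and sequenced. R-value is the enrichment of each 6-mer in the bound RNA relative to the input library. Each 6-mer sits inside the random 40-mer context, not as an isolated oligo. Values are replicate 1 only.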

| Sequence | RBNS R-value (protein concentration: 250 nM) | RBNS R-value (protein concentration: 500 nM) | RBNS R-value (protein concentration: 1000 nM) |
| --- | --- | --- | --- |
| ACCCGA | 1.63 | 1.36 | 1.4 |
| AAUGAC | 1.08 | 1.1 | 1.09 |
| UAUGAU | 1.95 | 2.17 | 1.61 |
| UGCUAU | 0.951 | 0.947 | 0.896 |
| GUCAAG | 0.874 | 0.904 | 0.946 |
| CACCUG | 1.41 | 1.3 | 1.29 |
| CUCAGG | 1.03 | 1.04 | 1.09 |
| CAUCUC | 0.925 | 0.891 | 0.96 |
| CAUUAG | 0.827 | 0.851 | 0.841 |
| ACCGAG | 1.34 | 1.24 | 1.25 |
| ACGAUC | 0.952 | 0.918 | 0.959 |
| CCUGAC | 1.14 | 1.07 | 1.12 |
| CCUUGU | 0.991 | 0.946 | 0.954 |
| UACACG | 0.894 | 0.857 | 0.867 |
| CUAACC | 0.953 | 0.903 | 0.903 |
| AGCGUA | 0.911 | 0.94 | 0.898 |
| CUCCUA | 0.889 | 0.834 | 0.858 |
| AUUUGU | 0.92 | 0.975 | 0.913 |
| UGGGUC | 0.985 | 0.933 | 1.01 |
| GACCUC | 1.02 | 0.989 | 1.03 |
| GAUGAU | 2.43 | 2.58 | 1.9 |
| UCGACU | 0.956 | 0.919 | 0.936 |
| CAUCAU | 0.806 | 0.8 | 0.838 |
| UGAUCC | 1.38 | 1.38 | 1.26 |

| Sequence | RBNS R-value (protein concentration: 250 nM) | RBNS R-value (protein concentration: 500 nM) | RBNS R-value (protein concentration: 1000 nM) |
| --- | --- | --- | --- |
| AGUAGA | 1.01 | 1.08 | 1.05 |
| CGUGAG | 0.982 | 0.993 | 1.05 |
| AAAAAA | 1.25 | 1.51 | 1.36 |
| ACUUGU | 0.921 | 0.923 | 0.962 |
| CGGGGU | 1.06 | 1.04 | 1.07 |
| GCUGAU | 1.77 | 1.76 | 1.47 |
| GAGAAU | 1.43 | 1.5 | 1.37 |
| AAUUGU | 0.865 | 0.926 | 0.948 |
| UUGAUU | 2.69 | 2.96 | 2.18 |
| UUUUGC | 1.06 | 1.04 | 1.02 |
| AUUGAC | 1.12 | 1.14 | 1.08 |
| GAAAAC | 1.2 | 1.32 | 1.24 |
| CAUUAA | 0.748 | 0.797 | 0.751 |
| CCUCGA | 1.12 | 1.08 | 1.11 |
| AAUUUC | 1.06 | 1.11 | 1.05 |
| GAUGAC | 1.8 | 1.8 | 1.51 |
| GCCUGC | 1.12 | 1 | 1.06 |
| CCCUCG | 1.05 | 0.973 | 1.06 |
| CAUUAC | 0.794 | 0.766 | 0.761 |
| GAUUAC | 1.36 | 1.48 | 1.29 |
| GAUACG | 1.1 | 1.13 | 1.09 |
| GCUUGU | 0.92 | 0.92 | 0.939 |
| CUGAUG | 2.47 | 2.58 | 1.97 |
| GAGAAG | 1.33 | 1.36 | 1.29 |

| Sequence | RBNS R-value (protein concentration: 250 nM) | RBNS R-value (protein concentration: 500 nM) | RBNS R-value (protein concentration: 1000 nM) |
| --- | --- | --- | --- |
| CGAUUC | 1.25 | 1.25 | 1.2 |
| GAUCGC | 0.972 | 0.958 | 0.975 |
| CAUAUA | 0.762 | 0.733 | 0.715 |
| CUGAUC | 1.29 | 1.27 | 1.2 |
| AUUGAG | 1.07 | 1.1 | 1.04 |
| CCACAA | 0.988 | 0.991 | 1 |
| UCGGGU | 0.945 | 0.901 | 1.01 |
| CACCUC | 1.07 | 1 | 1.05 |
| CGAGUC | 1.09 | 1.04 | 1.06 |
| AAUCAA | 0.817 | 0.94 | 0.899 |
| CCAAAU | 0.978 | 1.04 | 0.995 |
| UGGAUU | 0.95 | 0.939 | 0.974 |
| AUGAUC | 1.38 | 1.42 | 1.24 |
| AAAUGC | 0.994 | 1.07 | 1.05 |
| AAAGCU | 0.98 | 1.05 | 1.03 |
| CCGCCA | 1.08 | 0.99 | 1.06 |
| AGAUAA | 0.975 | 1.11 | 1.02 |
| UCUAGU | 0.878 | 0.906 | 0.899 |
| CAUUUU | 0.932 | 0.925 | 0.962 |
| GUCCUC | 0.918 | 0.874 | 0.925 |
| UGACAC | 1.39 | 1.32 | 1.3 |
| GACCCA | 1.15 | 1.12 | 1.14 |
| AUGUGC | 1.04 | 1.07 | 1 |
| GGGGUG | 1.1 | 1.02 | 1.07 |

| Sequence | RBNS R-value (protein concentration: 250 nM) | RBNS R-value (protein concentration: 500 nM) | RBNS R-value (protein concentration: 1000 nM) |
| --- | --- | --- | --- |
| GCCUGA | 1.45 | 1.4 | 1.32 |
| AGGAUU | 1.04 | 1.06 | 1.06 |
| CCCUGU | 0.962 | 0.898 | 0.981 |
| GGUGAA | 0.997 | 1.06 | 1.06 |
| AUAUAC | 0.837 | 0.813 | 0.766 |
| AUGAGA | 1.23 | 1.31 | 1.23 |
| UCAUAC | 0.811 | 0.758 | 0.768 |
| UGGAGC | 1.03 | 1 | 1.02 |
| CAUUUG | 1.03 | 1.08 | 1.04 |
| ACUGAG | 1.08 | 1.13 | 1.11 |
| GGUCUU | 0.91 | 0.864 | 0.932 |
| GCACCC | 1.5 | 1.26 | 1.33 |
| CCAACU | 0.966 | 0.921 | 0.933 |
| GUAGCC | 1.03 | 0.977 | 1.02 |
| CAGAGA | 1.28 | 1.31 | 1.3 |
| CGAGAC | 1.23 | 1.2 | 1.18 |
| GAUGCG | 1.41 | 1.42 | 1.31 |
| CGGGUC | 1.03 | 0.928 | 1.06 |
| CCUUGA | 1.46 | 1.37 | 1.32 |
| GUGUCA | 0.85 | 0.872 | 0.887 |
| CGAGGC | 1.15 | 1.08 | 1.17 |
